This is an account of results in the supplement of paper PMC6555819.

For this experiment, the system named is VDR:RXRa (NR concentration 270 nM, RXRa partner concentration 90 nM). The experiment is described as follows: PBM binding z-score (relative to random genomic background probes); higher = stronger binding; sequences stand for … in GC…GCGATTGACAGCGTAGAATGAAGG
As for the experimental part: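 Protein-binding microarray (Agilent 4x180K custom design, double-stranded 60-nt probes: 5' GC cap, 34-nt variable region, 24-nt constant primer region; full probe sequence given). Purified or IVT nuclear receptor:RXRα heterodimers (3:1 NR:RXRα, mostly 270:90 nM) or homodimers were incubated for 1 h in PBS with 2% milk and no ligand, then detected with Alexa488 antibodies. Fluorescence from o1-orientation probes (~5 replicates averaged) was converted to z-scores against 500 random hg19 background probes. Variable regions are seed direct-repeat (DR0–DR5) sites, all their single-nucleotide variants and half-site ablations.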
As to GCTAGCAGGCCATTTGGGGCACTCAATGACGGGC, the PBM binding z-score was -0.555. To CCGACTGGGGCAGAAAGGTCACCATACCATCCGG belongs 4.43; to TTATATAGGTAATACAGGTGAAAGTCGGCATCTA, 0.727; to CCTACTGGGCCTAAAAGGTCATTGATGCCGATAA, 4.38. Sequence CCTTACGGGTCAAGGTTAGAGCACGGGTGGTACG had a PBM binding z-score of 3.08. In turn, ATCGAGAGGTCGACGAGGTGAGTATACACCGTTT registered a PBM binding z-score of 4.87. To CCTTACGGGTCAAAGTTATAGCACGGGTGGTACG belongs 3.54; to ATCACTAGGTAACAAGTTCAGTGAAAGAGAGGAC, 1.6. For ATATGTAGGTTAACGGTCATTCAGGTTGGTTCGC, the PBM binding z-score turned out to be 2.32. TCGAGTAGGTTACCAATCGGGCATTCAGCTTTCT: the PBM binding z-score is -0.344. On to CTCCCAAGGTGAACAAGGTCGTTGATTACTATTC, for which the PBM binding z-score is 6.09.

Turning to TCTAGTTGGTCACGGCGGTCACACACGACGGGTA, the PBM binding z-score worked out at 1.82. For the sequence TCATATAGGTAAAAGGTGAAACTCGGTGTGGTAA, the PBM binding z-score was found to be 2.04.

In the case of TAGCCTATGTCATTCAGGGGCCAGTATAGAAAGC, the PBM binding z-score was -0.286. Take CGTCAATGTTCAACTAAGGTAACGTAAAGCACGC: the PBM binding z-score amounted to 0.565. ACTAGTTGGTCAGCTGAGGGCACACACAATTCGG yielded a PBM binding z-score of 1.2. For TGAATGAGTTTAAAGATCAGGGAACGTGGCGTCG, the PBM binding z-score turned out to be 1.09. As for GCTAGTTGGGCAGTAAAAGGTCACACACCGGTCG, the PBM binding z-score was 3.62.

Sequence TCTTGTAGATCAAAGGTTAAGAATGCCGAAGCCT yielded a PBM binding z-score of 1.7. In turn, CCTGCTAGGTCAATGGTCAGCTTAAGCAGCTCGC showed a PBM binding z-score of 1.03. To GCGACTGGGGCATCACCAGGTTACCATAACTTAA belongs -0.162; to AGAACGAGGGCAATGAGATGATAGCACGGGTGGC, 0.474; to ATACCAATGTGATCGTGAGGTCGTTGATACTAAC, 1.62. Consider ATCTCTAGGTAAAGATAGTTCCGTGAATGCAAAT, for which the PBM binding z-score was -0.0941. With CTCGGAAGGTCGTGCTCAGGTGAGTATACCAAAC, the PBM binding z-score was 1.58. In the case of CCTTACGGGTCACTGCAGGTTATAGCATCGGAGT, the PBM binding z-score amounted to 4.19. CAAACTAGGTCGAGAGGTCAAAGTCCGCTTCCCG came in with a PBM binding z-score of 5.01.

In turn, AGAACGAGGGCACGCTGAGTTGATCGCAGAGTAG had a PBM binding z-score of 2.12.

CATACAGGGTCAGCTCGGCCAGAGTAGGGACGGC had a PBM binding z-score of 3.32.

Consider ATCGAAAGGTCGAGGTGAGTATCGAGAAAGGGAA, for which the PBM binding z-score stood at 2.57. As for TCTGCGAGGTCAGTTGGTCAGCTAACGAGCTGCC, the PBM binding z-score was 3.43. The sequence TCTATTAGTTGAAGGGCAATCGACGAGTCCGTTT returned a PBM binding z-score of 1.02. AGAGCGAGGGCAATGAGTTGATAGCACGGGTGGC displayed a PBM binding z-score of 4.97. As to TGTCAAAGTTCAAAGGTAACGCAAGTATCCACAC, the PBM binding z-score is 5.17. CAAACTAGGTCAAGAGGTCCAAGTCCGCTTCCCG had a PBM binding z-score of 4.71. TCTCGGAGGACACGAAGGTCAGAGCCTTCCAGAG gave a PBM binding z-score of 2.42.

Take TAGCCTAGGTCATTCAGCGGCCAGTATAGAAAGC: the PBM binding z-score turned out to be 2.62. The sequence TCTAGCAGGCCAGAGGGTCAATCAAGAGGTACGG gave a PBM binding z-score of 1.6.

On to CAAACTAGGTCAAGAGGTCAAAGTGCGCTTCCCG, for which the PBM binding z-score is 6.26. Consider ACTCGGCGGACAAAGGTCAGAGCTACGCCAGTGA, for which the PBM binding z-score was found to be 2.44.
